Measurements published in ChEMBL document CHEMBL3988442, “University of Dundee, Small-Polar-MMV Screening Library” (2021).

Molecular target: AMP-activated protein kinase, AMPK (Homo sapiens) (UniProt P54646+O43741+P54619+Q9UGJ0+Q9Y478+Q13131+Q9UGI9)
Assay: AMP-dependent Kinase enzyme assay. An in vitro enzyme assay that detects ADP turnover that is directly proportional to AMPK activity. This uses naive AMPK that is activated during the assay with MK-8722
Type: functional
Design: scale not given: direction of the effect not stated beside the values
Conditions: 30 µM

SMILES | Percent Effect [%]
Cc1cc(C2CCCN(Cc3nc(Cc4ccccc4)no3)C2)n[nH]1 (centres undefined) | 3.74
O=C(NC1CCCCC1)N1C[C@H]2CN(c3cnccn3)C[C@@]2(C(=O)O)C1 | 2.64
CN(C)CCN(Cc1ccc(Cl)cc1)C(=O)c1ccn(C)c(=O)c1 | 6.12
O=C(NCC(=O)N1CCN(c2ccccc2)CC1)c1sccc1C1CC1 | -5.62
Cc1ccc(-c2noc(C3CCN3C(=O)c3c(C)noc3C)n2)s1 (centres undefined) | 5.86
Cc1nnc(CN(Cc2ccco2)Cc2cccc3c2OCO3)n1C | -4.86
CNC(=O)c1cn2cc(-c3cccc(Cl)c3)n(CC=C(C)C)c(=O)c2n1 | 2.79
CCC(NC(=O)c1cnc(N(C)C)nc1C)c1ccc(S(C)(=O)=O)cc1 (centres undefined) | -4.95
O=C(NCc1csc(Br)c1)Nc1cn[nH]c1 | -3.79
CN1CCC(NC(=O)c2cc(Cl)cc(Br)c2O)C1=O (centres undefined) | 12.7
CC(C)c1nnc(CN2CC(n3cccn3)Cc3ccccc32)o1 (centres undefined) | -5.15
CCc1nn(C)c(Cl)c1CN(CCOC)Cc1cnn(C)c1 | 5.81
Cc1cc(Cl)c(C)c(S(=O)(=O)N2CCN(Cc3ccccn3)CC2)c1Cl | 1.09
CCc1oc(C(=O)NCCSc2ncn[nH]2)cc1CN1CCCC1 | 1.9
Cc1ccccc1C(NC(=O)CCCS(C)(=O)=O)C(C)(C)C (centres undefined) | 7.1
CC1CN(CC(=O)NCCc2ccccc2)CCN1c1nccs1 (centres undefined) | 25.7
Cc1cc(S(=O)(=O)N(CCO)C2CC2)ccc1F | 0.797
Cc1nc2c(c(N3CCCOCC3)n1)CCN(c1nccs1)CC2 | -16.9
Fc1ccc(C2(CNCCc3cccs3)CCOC2)cc1 (centres undefined) | -3.1
